From PubChem BioAssay (NCI) come the findings set out here.

Each structure is given as a SMILES string. “And” between values parts separate entries of the source, which are not always exact repeats. Equal entries are not always repeated. The panel holds about 83,000 compounds, 20% with a hit somewhere; the sample as a whole holds those more often.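 Single-dose data. Exposure time 48 hours. Values below 10 considered active.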 The source made the active and inactive calls.

Holding throughout (assay): NCI-60 one-dose screen, 48 h (100 = growth as untreated, 0 = no growth, -100 = all killed)
In assay [1] the test system is HCT-15 colon. Conditions: 10 µM unless noted.
For assay [2], the system named is HT29 colon. The settings on record: 10 µM unless noted.
Assay [3] deals with SNB-75 CNS. Conditions: 10 µM unless noted.
In assay [4] the test system is SNB-19 CNS. The settings on record: 10 µM unless noted.
Assay [5] deals with U251 CNS. Conditions: 10 µM unless noted.
Assay [6] concerns PC-3 prostate. Conditions: 10 µM unless noted.
For assay [7], the system named is SK-MEL-5 melanoma. Conditions: 10 µM unless noted.
In assay [8] the test system is UACC-62 melanoma. The settings on record: 10 µM unless noted.
Assay [9] deals with LOX IMVI melanoma. Conditions: 10 µM unless noted.
In assay [10] the test system is SK-MEL-28 melanoma. The settings on record: 10 µM unless noted.
The test system of assay [11] is SK-MEL-2 melanoma. Conditions: 10 µM unless noted.
Assay [12] has as its system SN12C renal. Conditions: 10 µM unless noted.
For assay [13], the system named is TK-10 renal. The settings on record: 10 µM unless noted.
The subject of assay [14] is CAKI-1 renal. The settings on record: 10 µM unless noted.
The test system of assay [15] is A498 renal. Conditions: 10 µM unless noted.
In assay [16] the test system is CCRF-CEM leukemia. The settings on record: 10 µM.
Assay [17] relates to MOLT-4 leukemia. The settings on record: 10 µM unless noted.
The test system of assay [18] is EKVX NSCLC. The settings on record: 10 µM.
Assay [19] deals with ACHN renal. Conditions: 10 µM unless noted.
Assay [20] concerns UO-31 renal. The settings on record: 10 µM unless noted.

With `ClCCOCCOc1ccc(C2CCCCC2)cc1`, the growth in assay [1] is 105% (inactive); in assay [2], 106% (inactive); in assay [3], 98.2% (inactive); in assay [4], 98.4% (inactive); in assay [5] it was 89.7% (inactive); in assay [6] it was 101% (inactive). The growth in assay [7] is 98.8% (inactive); in assay [8], 98.6% (inactive); in assay [9], 107% (inactive); in assay [10], 102% (inactive); in [11], 102% (inactive); in assay [12], 96.3% (inactive). The growth was 108% (inactive) in assay [13]; 97.3% (inactive) in [14]; 73.1% (inactive) in [15]; 107% (inactive) in [16]; 120% (inactive) in [17].

With `O=C(/C=C/c1ccccc1)c1ccccc1`, the growth in assay [1] was 86.3% (inactive); in assay [2], 68.9% (inactive); in [3], 101% (inactive); in assay [4], 79% (inactive); in assay [5] it was 75.1% (inactive); in assay [6] it was 111% (inactive). For the same compound, the growth in assay [7] is 84.4% (inactive); in assay [8], 102% (inactive); in assay [9] it was 89.7% (inactive); in assay [10], 115% (inactive); in assay [11], 101% (inactive); in assay [18] it was 93.4% (inactive). Further, the growth in [12] is 100% (inactive); in [13], 114% (inactive); in assay [14], 99.2% (inactive); in [15] it was 94.2% (inactive).

Regarding `CC(=O)OCC1OC(OC(C)=O)C(OC(C)=O)C(OC(C)=O)C1OC(C)=O` (centres undefined), the growth was 98.2% (inactive) and 104% (inactive) in assay [1]; 110% (inactive) and 115% (inactive) in assay [2]; 67.1% (inactive) and 98.6% (inactive) in [3]; 102% (inactive) and 106% (inactive) in assay [4]; 95.6% (inactive) and 96% (inactive) in [5]; 105% (inactive) and 104% (inactive) in assay [6]. The growth in assay [7] is 102% (inactive) and 100% (inactive); in assay [8] it was 109% (inactive) and 99.9% (inactive); in [9] it was 96.9% (inactive) and 97.3% (inactive); in assay [10], 103% (inactive) and 109% (inactive); in assay [11], 109% (inactive) and 111% (inactive); in assay [12], 104% (inactive) and 105% (inactive). Besides, the growth in assay [13] was 110% (inactive) and 106% (inactive); in assay [19], 96.4% (inactive) and 105% (inactive); in assay [14], 97.1% (inactive) and 100% (inactive); in assay [15], 112% (inactive) and 85.9% (inactive); in assay [16] it was 95.2% (inactive) and 110% (inactive); in assay [17], 98.9% (inactive) and 99.9% (inactive).

With `O=C1C=C(Nc2ccccc2)c2ccccc2C1=O`, the growth is 14.4% (inactive) and 88.9% (inactive) in [1]; 103% (inactive) and 119% (inactive) in assay [2]; 23.5% (inactive) in assay [3]; 45.3% (inactive) and 95.2% (inactive) in assay [4]; 96.6% (inactive) in assay [5]; 53.8% (inactive) and 76.8% (inactive) in assay [6]. In addition, the growth was 74.2% (inactive) in [7]; 4.24% (active) and 97.1% (inactive) in [8]; 71.6% (inactive) in assay [9]; 105% (inactive) and 114% (inactive) in assay [10]; 101% (inactive) in assay [11]; 20.9% (inactive) and 93.6% (inactive) in [12]. Moreover, the growth is 149% (inactive) and 136% (inactive) in assay [13]; 30.1% (inactive) and 92.8% (inactive) in [19]; 55.9% (inactive) and 98.1% (inactive) in [14]; 65.8% (inactive) and 94.4% (inactive) in assay [16]; 72.7% (inactive) and 87% (inactive) in [17].

Consider `Nc1nc(N)c2[nH]cnc2n1`, for which the growth is 107% (inactive) in assay [1]; 101% (inactive) in assay [2]; 91.3% (inactive) in assay [3]; 96.1% (inactive) in assay [4]; 111% (inactive) in assay [5]; 79.3% (inactive) in assay [6]. The growth was 98.1% (inactive) in assay [7]; 84.3% (inactive) in assay [8]; 83% (inactive) in [9]; 99.9% (inactive) in assay [10]; 109% (inactive) in assay [11]; 102% (inactive) in [12]. For the same compound, the growth in assay [20] is 86.9% (inactive); in assay [13] it was 121% (inactive); in assay [14] it was 84.6% (inactive); in assay [15], 109% (inactive); in assay [16], 98.2% (inactive); in assay [17], 92.6% (inactive).

As to `CCCCNc1ccc(Nc2ccccc2)cc1`, the growth was 94.6% (inactive) in assay [1]; 51.5% (inactive) in assay [2]; 84.2% (inactive) in assay [3]; 76.4% (inactive) in assay [4]; 34.8% (inactive) in [5]; 50.8% (inactive) in assay [6]. Besides, the growth in assay [7] is 67.3% (inactive); in assay [8], 60.6% (inactive); in assay [9], 64.9% (inactive); in assay [10], 94.9% (inactive); in assay [11], 87.3% (inactive); in assay [18], 37% (inactive). Further, the growth is 71.9% (inactive) in assay [12]; 73.6% (inactive) in assay [13]; 94.6% (inactive) in assay [14]; 82.7% (inactive) in [15]; 24.5% (inactive) in assay [16]; 84.6% (inactive) in assay [17].
